POLB inh: qHTS Assay for Inhibitors of DNA Polymerase Beta; Pol beta primer extension/strand displacement, fluorescence kinetic; hit rate 1.3% among 340,000; AID 485314, 2010; Potency, µM (titrated, usually from 114 µM), most hits filed as inhibitors
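Reaction started by 50 nM substrate onto compound-treated Pol beta (10 nM, 15 min preincubation, room temperature); plates read at 0 min and 10 min. Normalized concentration-effect data fitted by four-parameter Hill equation.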
Pol eta inh-1: qHTS for Inhibitors of Polymerase Eta; Potency, µM (highest dose often 114 µM), usual class: inhibitors; AID 588591, 2011; DNA polymerase eta (Homo sapiens), Q9Y253; hit rate 1.2% among 390,000; recombinant Pol eta, fluorescent DNA replication assay
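Pol eta (10 nM) was preincubated with compounds for 15 min at room temperature, after which fluorescent replication substrate (50 nM final) was added to start the reaction. Fluorescence was read kinetically at 0 and 10 min.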
PI5P4K alpha inh: qHTS for Inhibitors of phosphatidylinositol 5-phosphate 4-kinase (PI5P4K) | PI5P4Kalpha enzyme, ADP-Glo luminescence, 60 min; stronger effect = lower value | max response, % | hit rate 1.2% among 330,000; active means max response of -50% or lower; inconclusive means between -30% and -50%; inactive means -30% or higher; further: value at the top dose of about 77 µM
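qHTS, 1536-well: enzyme/substrate mix, compound by pin tool, 5 microM ATP final; RT 60 min; ADP-Glo reagents 1 (45 min) then 2 (30 min); luminescence.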
Pol kappa inh-1: qHTS for Inhibitors of Polymerase Kappa; DNA polymerase kappa (Homo sapiens), Q9UBT6; purified Pol kappa, fluorescent DNA synthesis assay, 10 min; Potency, µM (highest dose often 107 µM), usual class: inhibitors; hit rate 0.53% among 400,000
Target sequence (Q9UBT6 whole entry, looked up): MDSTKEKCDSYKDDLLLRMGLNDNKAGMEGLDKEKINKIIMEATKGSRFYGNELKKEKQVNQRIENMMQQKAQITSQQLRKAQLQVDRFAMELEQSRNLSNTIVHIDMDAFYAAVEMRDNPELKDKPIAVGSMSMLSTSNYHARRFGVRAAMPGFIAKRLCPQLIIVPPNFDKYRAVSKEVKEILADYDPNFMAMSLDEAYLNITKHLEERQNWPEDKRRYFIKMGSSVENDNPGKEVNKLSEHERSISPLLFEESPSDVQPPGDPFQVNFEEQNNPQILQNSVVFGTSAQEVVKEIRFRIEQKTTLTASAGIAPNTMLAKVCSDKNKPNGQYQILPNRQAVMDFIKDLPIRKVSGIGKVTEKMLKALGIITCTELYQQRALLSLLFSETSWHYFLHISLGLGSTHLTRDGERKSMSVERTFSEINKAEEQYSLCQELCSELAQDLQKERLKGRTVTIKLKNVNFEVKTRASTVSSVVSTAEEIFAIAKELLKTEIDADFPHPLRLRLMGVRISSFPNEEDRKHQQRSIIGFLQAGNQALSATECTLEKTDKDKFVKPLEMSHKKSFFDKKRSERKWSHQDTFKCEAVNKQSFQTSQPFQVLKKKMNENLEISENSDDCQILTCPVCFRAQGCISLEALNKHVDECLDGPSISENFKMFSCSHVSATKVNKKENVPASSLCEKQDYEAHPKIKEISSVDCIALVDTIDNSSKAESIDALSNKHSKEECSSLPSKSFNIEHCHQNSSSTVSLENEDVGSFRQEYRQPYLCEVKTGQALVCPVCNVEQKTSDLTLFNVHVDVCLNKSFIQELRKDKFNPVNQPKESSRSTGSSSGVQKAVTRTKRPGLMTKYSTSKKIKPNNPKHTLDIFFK
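Kinetic fluorescence readout at 0 and 10 min followed reaction start with substrate at 50 nM final. Beforehand, enzyme (10 nM Pol kappa) stood 15 min with compound at room temperature; buffer-only wells were negative controls.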
WRN helicase inh-1: qHTS for Inhibitors of WRN Helicase; Bifunctional 3'-5' exonuclease/ATP-dependent helicase WRN (Homo sapiens), Q14191; WRN helicase unwinding, fluorescent forked duplex, kinetic; Potency, µM (series often up to 114 µM), usual class: inhibitors; hit rate 0.46% among 360,000; AID 651768, 2012; further: nearly all actives have a fitted effect of over 55% in size
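Primary qHTS, 1536-well format. 20 nM WRN + compound, 15 min RT; start with 100 nM forked fluorophore/quencher duplex, 2 mM ATP (final); kinetic read ex 525/em 598 nm.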
POLI inh: qHTS for Inhibitors of Polymerase Iota; DNA polymerase iota (Homo sapiens), Q9UNA4; Pol iota fluorescent replication assay, 10 min; AID 588590, 2011; Potency, µM (titrated, usually from 115 µM), usual class: inhibitors; hit rate 1% among 390,000
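Fluorescent replication assay read twice, at 0 min and 10 min after adding 50 nM (final) substrate. Enzyme (10 nM) and compounds were first incubated 15 min at room temperature; enzyme-free buffer wells were negative controls.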
PGK validate: qHTS for inhibitors of Phosphogylcerate Kinase: Hit Validation Screen | shares compounds with Pol kappa inh-1 | TbPGK coupled GAPDH assay, Kinase-Glo luminescence | Potency, µM (top dose mostly 57.5 µM), usual class: inhibitors | hit rate 79% among 500; further: nearly all actives have a fitted effect of over 65% in size
POLI cherry-pick: qHTS for Inhibitors of Polymerase Iota: Confirmatory Assay for Cherry-picked Compounds | shares compounds with Pol kappa inh-1 | Pol iota primer extension, TAMRA/BHQ fluorescence | Potency, µM, most hits filed as inhibitors | hit rate 77% among 1,500
Pol kappa inh-2: qHTS for Inhibitors of Polymerase Kappa: Confirmatory Assay for Cherry-picked Compounds | hit rate 76% among 920 | AID 720501, 2013 | shares compounds with Pol eta inh-1 | purified Pol-kappa, fluorescent strand-displacement substrate | Potency, µM, actives largely listed as inhibitors
Pol eta inh-2: qHTS for Inhibitors of Polymerase Eta: Confirmatory Assay for Cherry-picked Compounds | shares compounds with Pol eta inh-1 | Pol eta primer extension, TAMRA/BHQ fluorescence, 10 min | Potency, µM, usual class: inhibitors | hit rate 64% among 2,600 | AID 720502, 2013
WRN helicase inh-2: qHTS for Inhibitors of WRN Helicase: Confirmatory Assay for Cherry-picked Compounds | shares compounds with WRN helicase inh-1 | WRN helicase DNA unwinding, fluorescence kinetic | Potency, µM (doses to about 57.1 µM), most hits filed as inhibitors | hit rate 63% among 610 | AID 720497, 2013; further: nearly all actives have a fitted effect of over 65% in size
TO DNA binding: qHTS for Inhibitors of WRN Helicase: Thiazole Orange DNA Binding Counterscreen. shares compounds with WRN helicase inh-1. thiazole orange DNA binding displacement, fluorescence. Potency, µM (highest dose often 57.1 µM), actives largely listed as inhibitors. hit rate 10% among 610;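 further: drop in dye fluorescence marks compound binding to DNA; nearly all actives have a fitted effect of over 60% in size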
BLM helicase inh: qHTS for Inhibitors of WRN Helicase: BLM Helicase Counterscreen for WRN Inhibitors. shares compounds with WRN helicase inh-1. Potency, µM (doses to about 57.1 µM), usual class: inhibitors. Recombinant BLM helicase DNA unwinding, red fluorescence. hit rate 60% among 610; further: nearly all actives have a fitted effect of over 60% in size
Each line names hits and unclear results; the compound was inactive in the other large screens (follow-up assays come after a bar, where shown). Shown are actives, neighbours in structure and some others; about 2.8% of the full set was active somewhere. Unless noted, the call rests on the fitted dose curve; in most records, active means well fitted curve in the direction sought with a large enough effect; inconclusive means small, poorly fitted or top-dose-only effect, or another doubt; inactive means no such curve, though single readings can be large; an effect the other way counts as inactive or inconclusive.

COc1ccc(OC)c(N2C(=O)[C@@H]3C(c4ccccc4Cl)=NO[C@@H]3C2=O)c1	Pol eta inh-1 1.3µM, PI5P4K alpha inh -66, Pol kappa inh-1 20µM, WRN helicase inh-1 40µM, POLI inh 3.5µM | PGK validate 5.8µM | POLI cherry-pick 17 | Pol eta inh-2 17 | WRN helicase inh-2 22µM | TO DNA binding inconclusive | BLM helicase inh 17µM
O=C(O)c1ccc(-n2cccc2/C=C2/NC(=O)N(c3ccccc3)C2=O)cc1	POLB inh inconclusive, Pol eta inh-1 2.8µM, PI5P4K alpha inh inconclusive, Pol kappa inh-1 22µM, WRN helicase inh-1 35µM, POLI inh 3.2µM | PGK validate 5.8µM | POLI cherry-pick 3.4 | Pol eta inh-2 5.4 | WRN helicase inh-2 15µM | TO DNA binding inactive | BLM helicase inh 7.6µM
CCc1ccc(N=C2NC(=O)/C(=C/c3cc(Br)c(OCC(=O)O)c(OC)c3)S2)cc1	POLB inh 16µM, Pol eta inh-1 35µM, PI5P4K alpha inh -97, Pol kappa inh-1 inconclusive, WRN helicase inh-1 inconclusive, POLI inh 40µM | POLI cherry-pick 67 | Pol kappa inh-2 47 | Pol eta inh-2 85 | WRN helicase inh-2 22µM | TO DNA binding inactive | BLM helicase inh 24µM
O=C(O)c1[nH]c2ccccc2c1C(c1c(F)cccc1Cl)c1c(C(=O)O)[nH]c2ccccc12	none
CC1=NN(c2cccc(C(=O)O)c2)C(=O)/C1=C\C=C\c1ccco1	POLB inh 0.56µM, PI5P4K alpha inh -80, Pol kappa inh-1 7.1µM, WRN helicase inh-1 4.7µM, POLI inh 1.3µM | PGK validate 2.9µM | POLI cherry-pick 2.4 | Pol eta inh-2 1.5 | WRN helicase inh-2 1.5µM | TO DNA binding inactive | BLM helicase inh 0.96µM
Cc1ccc(C2(C)NC(=O)N(CC(=O)NC(=O)NC(C)C)C2=O)cc1 (stereo not drawn)	none
Cc1ccc2c(C(=O)CNc3nccs3)c[nH]c2c1	none (no result: POLB inh, Pol eta inh-1, PI5P4K alpha inh, WRN helicase inh-1)
CCNC(=S)N(Cc1ccco1)Cc1cc2cc3c(cc2[nH]c1=O)OCCO3	none
O=C(CCc1ccc(O)c(O)c1)N/N=C/c1cc2c(cc1[N+](=O)[O-])OCO2	POLB inh 25µM, Pol eta inh-1 18µM, PI5P4K alpha inh inconclusive, Pol kappa inh-1 25µM, WRN helicase inh-1 inconclusive, POLI inh 32µM | POLI cherry-pick inconclusive | Pol eta inh-2 30 | WRN helicase inh-2 22µM | TO DNA binding 30µM | BLM helicase inh 8.6µM
CN=c1scc(-c2ccc([N+](=O)[O-])cc2)n1/N=C/c1ccco1	PI5P4K alpha inh inconclusive
COc1ccc(NS(=O)(=O)c2ccc3c(c2)[C@H]2C=CC[C@H]2[C@@H](c2ccc(C(=O)O)cc2)N3)cc1	POLB inh 20µM, Pol eta inh-1 2.8µM, PI5P4K alpha inh -65, Pol kappa inh-1 10µM, WRN helicase inh-1 40µM, POLI inh inconclusive | PGK validate 18µM | POLI cherry-pick 24 | Pol kappa inh-2 2.4 | Pol eta inh-2 9.5 | WRN helicase inh-2 22µM | TO DNA binding inactive | BLM helicase inh 27µM
O=C1C=C(c2c(O)ccc3ccccc23)c2ccccc2C1=O	Pol eta inh-1 20µM, PI5P4K alpha inh inconclusive, WRN helicase inh-1 20µM, POLI inh 3.5µM (no result: POLB inh) | POLI cherry-pick 84 | WRN helicase inh-2 inactive | TO DNA binding inconclusive | BLM helicase inh inconclusive
COc1ccc(Cl)c(Cn2cnc3c(cnn3C(C)(C)C)c2=O)c1	none (no result: POLB inh, Pol eta inh-1, PI5P4K alpha inh, WRN helicase inh-1)
O=C(O)c1ccc(-n2cccc2/C=C2/SC(=O)N(CC(=O)N3CCCC3)C2=O)cc1	POLB inh 2µM, Pol eta inh-1 1.8µM, PI5P4K alpha inh -59, Pol kappa inh-1 7.1µM, WRN helicase inh-1 20µM, POLI inh 3.5µM | PGK validate 5.8µM | POLI cherry-pick 5.3 | Pol eta inh-2 6.7 | WRN helicase inh-2 6.8µM | TO DNA binding inactive | BLM helicase inh 3µM
CC[C@]12c3[nH]c4cc(CCC(=O)N(C)C)ccc4c3CCN1C(=O)[C@@H](CC(=O)NCCC1=CCCCC1)C[C@@H]2C(=O)N1CCN(C(=O)c2ccco2)CC1	none (no result: POLB inh)
CC1CCN(S(=O)(=O)c2ccc3c(c2)N(CC(=O)NCCc2ccc(Cl)cc2)C(=O)CO3)CC1	none (no result: PI5P4K alpha inh, WRN helicase inh-1)
COc1ccc(CCNC(=O)CCc2c(C)c3cc4c(C)c(C)oc4cc3oc2=O)cc1	POLI inh inconclusive (no result: PI5P4K alpha inh, WRN helicase inh-1)
O=c1cc(N2CCNCC2)nc2sc(-c3ccncc3)nn12	none (no result: POLB inh, Pol eta inh-1, PI5P4K alpha inh, Pol kappa inh-1, WRN helicase inh-1, POLI inh) | POLI cherry-pick 27 | Pol eta inh-2 76 | WRN helicase inh-2 6.1µM | TO DNA binding 6.8µM | BLM helicase inh 1.2µM
COc1cc(NS(=O)(=O)c2cc3c(cc2C)N(C)CCO3)cc(OC)c1OC	POLI inh inconclusive (no result: PI5P4K alpha inh, WRN helicase inh-1)
CCCc1cc(C(=O)Nc2cc(C)ccc2O)no1	none
O=C1/C(=C/c2ccco2)SC(=S)N1c1cccnc1	POLB inh 1.6µM, Pol eta inh-1 2.8µM, PI5P4K alpha inh -105, Pol kappa inh-1 8.9µM, WRN helicase inh-1 13µM, POLI inh inconclusive | PGK validate 3.3µM | POLI cherry-pick 3.8 | Pol kappa inh-2 4.7 | Pol eta inh-2 5.4 | WRN helicase inh-2 22µM | TO DNA binding inactive | BLM helicase inh 8.6µM

Source: PubChem BioAssay
